Hit rate of the full screen: of about 48,000 compounds, about 13,000 (27%) showed an effect of 50% or more. Some of the results follow.
test system: Wolbachia pipientis; experiment: Anti-Wolbachia Cell-Based Screen; assay type: functional; parameters: scale not given: in the data most compounds retested in dose-response had high values; settings: 5 µM

SMILES	Percent Effect
CCNc1cc2c(nn1)CCN(C(=O)Cc1ccc3c(c1)CCO3)C2	-18.57%
Cn1ncc2c(N3CCCN(C(=O)c4ccsc4)CC3)ncnc21	109.6%
O=C(CC[C@@H]1CCCN2CCCC[C@H]12)NCCc1nc(O)cc(O)n1	-15.21%
Cc1c(Br)cccc1C(=O)NCC1CCNCC1.Cl	5.039%
CC(C)c1nc(S(=O)(=O)N(C)c2ccc(F)cc2)c[nH]1	-3.559%
Cc1ccc(C(=O)NCCN2CCOCC2)c(=O)[nH]1	10.08%
Cc1nnc(NCCc2coc(-c3ccccc3)n2)c(C#N)c1C	-1.856%
O=C(Cc1ccc(F)cc1)NCCNc1cc(N2CCCC2)cnn1	105.1%
CCCN1CCCC2(CCN(S(=O)(=O)c3cc(C)nn3CC)C2)C1=O (centres undefined)	-15.13%
CN1N=C(C(=O)N(Cc2ccco2)C2CCCC2)CCC1=O	120.9%
COCCN1CCCc2sc(C(=O)N3CCCN(C)CC3)nc21.O=C(O)C(F)(F)F	-1.049%
CCN(CCNC(=O)C1CCCN(C(C)=O)C1)c1ccccc1C (centres undefined)	2.266%
Cn1c(=O)[nH]c(=O)n2c(CC(=O)Nc3ccccc3)cnc12	114.1%
Cc1cc(C)n(-c2ccc(N3CCC4(CC3)OCC(C)O4)nc2)n1 (centres undefined)	14.39%
CC(Cn1ccnc1)NS(=O)(=O)Cc1ccc(F)cc1 (centres undefined)	-3.68%
Cn1cc(CCNC(=O)NC2CCS(=O)(=O)C2)cn1 (centres undefined)	-13.02%
N#Cc1ccc(C(=O)N2CCc3c(COCC4CC4)cncc3C2)cc1	120.9%
O=C(C[C@H]1[C@H]2CN(Cc3ccc(F)cc3)C[C@@H]12)N1CCCC1.O=C(O)C(F)(F)F	-45.89%
CC1(CNS(=O)(=O)c2cccc(C(=O)N3CCSCC3)c2)COC1	5.198%
O=C(NC[C@H]1OC[C@@H](NC2CCC2)[C@@H]1O)c1cccs1	2.166%
CN(C)CC(=O)N1CCc2sc(C(=O)N3CCN(C)CC3)cc21	110.2%
CN(c1ccccc1C(=O)O)S(=O)(=O)c1cccc2cccnc12	-35.11%
COCCN(C)C[C@@H]1CN(C(=O)c2ccc(SC)cc2)C[C@@H]1CO	113.3%
Cc1ccc(CN2CCOC3(COCCN(S(C)(=O)=O)C3)C2)s1.O=C(O)C(F)(F)F (centres undefined)	-6.803%
CCOC(=O)CNC(=O)Cn1c(-c2ccoc2)nc(C)c1C	117%
CCn1cnnc1CCNC(=O)c1ccc(Br)cc1F	-14.54%

SMILES	Percent Effect
CCn1ccnc1CN(C)c1cc(N(C)C)ncn1	12.61%
O=C(C1CCOC1)N1CCc2ncnc(C3CC3)c2CC1 (centres undefined)	2.623%
c1ccc(-n2cc(CN3CCCC3Cn3cccn3)nn2)cc1 (centres undefined)	141.8%
O=C(NCCNc1ncccn1)c1cnc(-c2ccccc2)nc1	9.369%
c1cc(-c2cn3nccc3nc2C2CCCCC2)nc(N2CCCC2)n1	96.94%
Cn1cc(-c2csc(N3CCN(c4nccs4)CC3)n2)cn1	-4.686%
O=C1Nc2ccccc2C1C1CCN(C(=O)C2CC2)CC1 (centres undefined)	-3.481%
COc1ccc(CC(=O)N2CCC(c3n[nH]c(C4CC4)n3)CC2)cc1	-2.488%
Cc1cc(C)n(C2CCCN(C(=O)Cc3csc(C)n3)C2)n1 (centres undefined)	1.332%
N#Cc1ccccc1CN1CCCCC1Cn1cncn1 (centres undefined)	7.073%
CC(C(=O)N1CCCC1)S(=O)(=O)Cc1noc(C(C)(C)C)n1 (centres undefined)	-6.108%
O=S(=O)(CCNCc1cccc2c1OCCO2)N1CCOCC1	-15.52%
CCC1CN(C(=O)c2ccc(O)cn2)CCC(=O)N1Cc1ccccc1 (centres undefined)	-29.96%
CN(C)S(=O)(=O)N1C[C@@H]2CC[C@H](C1)N(Cc1ccc(F)c(F)c1)C2	-2.464%
CC(C)C(=O)N1CCCC(c2cc(C(F)F)n3ncnc3n2)C1.Cl (centres undefined)	-4.51%
CC(C)c1cnc(CN(C)C2CCN(CCn3cc(C#N)cn3)C2)o1 (centres undefined)	95.34%
Cc1cnc(N2CCC3(CC2)CCN(c2cncnc2)C3=O)nc1	-8.08%
CCN(CC)C(CNCc1ccc(O)cc1)c1ccco1 (centres undefined)	0.1551%
CC(C)Cc1cc(CNC(=O)c2cccc3c2OCC3)no1	-12.78%
CCc1nc(C2CCCN2C(=O)CCc2cscn2)no1 (centres undefined)	107.6%
CNS(=O)(=O)c1ccccc1N1CCN(C(=O)NC(C)C)CC1	-1.761%
CCCNC(=O)CNc1ccc2c(c1)N(C(=O)OC(C)(C)C)CCC2	-19.09%
N#Cc1cc(F)ccc1Cn1cncn1	9.511%
CC(=O)Nc1ccc(C(=O)N2CCOc3nc(C)ccc32)cc1	-10.66%
NC1(C(=O)N2CCC(c3cc(-c4ccccc4Cl)n[nH]3)CC2)CCC1	-26.69%
Fc1ccc(CN2CCCC2c2cncc(-n3ccnc3)n2)cc1 (centres undefined)	-7.107%

SMILES	Percent Effect
O=C(CNc1ccc(OC2CCOC2)cc1)NCc1ccc(F)cc1 (centres undefined)	77.11%
Cc1ncc(CN(C)C2CCCN(c3cccnn3)C2)s1 (centres undefined)	87.88%
Cc1ccc(-c2nc(CNS(=O)(=O)N(C)C)[nH]c2-c2ccccn2)cc1	19.45%
COc1cccc(C(=O)N2C[C@@H](C(=O)O)[C@H](c3ccccc3C)C2)c1	-3.21%
CCOCC(=O)N1CCCn2c(CN3CCOCC3)nnc2C1	89.68%
O=C(NC1CCN(c2ccccc2Br)C1)c1c[nH]nn1 (centres undefined)	111.1%
CC(C)N(Cc1ccc(C#N)cc1)C(=O)Nc1ccccn1	7.153%
Cc1nc(C)n(C2CCCN(C(=O)COc3cccc(C#N)c3)C2)n1 (centres undefined)	83.98%
Cc1cc(C)nc(C2CCN(c3ccncn3)C2)n1 (centres undefined)	136%
CS(=O)(=O)c1nccn1Cc1ccc(F)cc1Cl	-6.222%
CCCN(C)S(=O)(=O)NC(=O)c1ccc(CC)o1	14.97%
COC(=O)CN(Cc1ccccc1C)C(=O)CCNC(=O)C(C)(C)C	10.54%
O=C(NCCc1ccccc1)C1CCC(Cn2cnnn2)CC1 (centres undefined)	3.007%
CC(c1nncn1C)n1cc(-c2cc(CN3CCCC3)cs2)nn1 (centres undefined)	2.3%
CC1CN(CC(=O)NC(=O)NCc2cccs2)CCN1CC(F)(F)F (centres undefined)	103.7%
COc1cc(C)c2c(c1C)C[C@H]([C@H](C)C(=O)O)CC2	-11.67%
Cc1ccoc1C(=O)N1CCCc2c(c(=O)n(C)n2C)C1	-8.814%
Cc1cnc(C(C)(C)NC(=O)NCc2ccon2)s1	-28.31%
COc1ccccc1S(=O)(=O)N1CCC2(CC1)[C@H](O)C[C@@H]2O	-0.7897%
CN(C)C(=O)N1CCN(c2ccc(Cl)nn2)C(=O)C1	97.53%
Cc1c(NCc2ccccc2C#N)cccc1-n1cnnn1	4.013%
O[C@@]1(Cn2cnc(Cl)c2Cl)CCCN2CCCC[C@@H]21	101.1%
CC(=O)NCc1nnc2n1CCN(c1ncnc3c(C)csc13)CC2	-2.169%
NC(=O)C(NC(=O)c1ccc(NC2CC2)nc1)c1ccccc1 (centres undefined)	15.13%
CCn1ccnc1C1CCN(Cc2cccc(C)n2)CC1	-3.832%
O=C(c1ccc2c(c1)[nH]c(=O)n2C1CCCC1)N1CCSCC1	1.159%

SMILES	Percent Effect
Nc1ncnc2nc(C3CCN(C(=O)Cc4ccc(F)cc4)C3)ccc12 (centres undefined)	118.1%
O=C(O)CCn1ccc2c(nnc3c(-c4ccc(F)cc4)cnn32)c1=O	102.5%
COc1ccc(-n2nc(C(C)C)nc2Cn2cncn2)cc1	2.008%
c1cnc(N2C[C@H]3CCC[C@@H](CN4CCCC4)[C@H]3C2)nc1	-23.6%
CC(C)c1nc2n(n1)CC(NCCc1cccs1)CC2 (centres undefined)	0.7675%
O=C(CCNC(=O)c1sccc1-c1ccccc1)NC1CCS(=O)(=O)C1 (centres undefined)	26.53%
COCC1COCCC12CCN(C(=O)CCOc1ccccc1)CC2 (centres undefined)	9.795%
Cc1ccc(C(=O)N2C[C@@H]3COC[C@]3(COCc3cccnc3)C2)cn1	-15.81%
Cn1nnnc1SCCNC(=O)C1CCN(C(=O)C2CCC2)CC1	1.92%
Cc1csc(CNc2cnn(CC(C)C)c2)n1	-6.579%
Cc1ccc(NC2CCN(C(=O)CCc3c(C)noc3C)CC2)nn1	116%
CCOc1ccc(N(CCC#N)C(=O)c2ccc(OC)nc2)cc1	22.48%
Cc1cc(CN(C)C2CCCN(c3cccnn3)C2)on1 (centres undefined)	-2.461%
O=C(c1cccs1)N1CCC2(CC1)CC(Oc1ccccc1)CO2 (centres undefined)	6.178%
FC(F)(F)C1CCCn2c(CNCc3ccco3)nnc21 (centres undefined)	4.38%
CC(C)Cn1cnc(S(=O)(=O)NCCc2nnc3ccccn23)c1	8.202%
Cc1nccn1C1CCCN(C(=O)c2cccc(-n3cccc3)c2)C1 (centres undefined)	98.3%
COc1ccccc1N1CCN(C(=O)CSCC2CC2)C(C)C1 (centres undefined)	12.11%
COCc1noc(CCNC(=O)c2ccc(C3CCCO3)s2)n1 (centres undefined)	-0.9385%
Nc1nccnc1CC1CCCN(Cc2c[nH]c3ccccc23)C1 (centres undefined)	102%
O=C(CN1CCCS1(=O)=O)Nc1ccc(OC2CCCC2)cc1	-0.8772%
Cc1cc(C)cc(C(=O)Nc2ccc(CC3CC(=O)NC3=O)cc2)c1 (centres undefined)	-7.063%
c1ccc(-c2nc(CCNCc3ccccn3)co2)cc1	85.74%
CC(=O)N1Cc2nccn2CC(CNC(=O)c2cccnc2)C1.O=C(O)C(F)(F)F (centres undefined)	-4.633%
CC(NC(=O)N(C)Cc1ccsc1)c1ccc2c(c1)NC(=O)CO2 (centres undefined)	-9.283%
O=C(CCn1cc(Cl)cn1)Nc1nncs1	-12.52%

— ChEMBL document CHEMBL3988442, “University of Dundee, Small-Polar-MMV Screening Library” (2021)
